This is part of a sample that, as a whole, favours compounds with a hit. Of some 83,000 tested, about 20% had one in any assay.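 Values shown are percent growth following 48 h exposure of cells in 96-well plates to a single concentration of compound; below 10 was considered active.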 Calls of active or inactive are those of the source.
How the values were obtained:
Assay in all cases: NCI-60 one-dose screen, 48 h (100 = growth as untreated, 0 = no growth, -100 = all killed)
SK-MEL-2 melanoma = settings: 10 µM
EKVX NSCLC = settings: 10 µM
UO-31 renal = settings: 10 µM
TK-10 renal = settings: 10 µM unless noted
ACHN renal = settings: 10 µM
CAKI-1 renal = settings: 10 µM
A498 renal = settings: 10 µM
CCRF-CEM leukemia = settings: 10 µM
MOLT-4 leukemia = settings: 10 µM
SR leukemia = settings: 10 µM
RPMI-8226 leukemia = settings: 10 µM
OVCAR-8 ovarian = settings: 10 µM
OVCAR-5 ovarian = settings: 10 µM
OVCAR-4 ovarian = settings: 10 µM
SK-OV-3 ovarian = settings: 10 µM
OVCAR-3 ovarian = settings: 10 µM
NCI/ADR-RES ovarian = settings: 10 µM
SN12C renal = settings: 10 µM
IGROV1 ovarian = settings: 10 µM
HS 578T breast = settings: 10 µM

Measured: growth

CC(C)=C(NC(=O)c1ccccc1)C(=O)O
active: CCRF-CEM leukemia 7.71%
inactive: SK-MEL-2 melanoma 98.3% | EKVX NSCLC 118% | UO-31 renal 101% | TK-10 renal 106% | ACHN renal 106% | CAKI-1 renal 103% | A498 renal 90.5% | MOLT-4 leukemia 12.1% | SR leukemia 95.4% | RPMI-8226 leukemia 87.4% | OVCAR-8 ovarian 104% | OVCAR-5 ovarian 101% | OVCAR-4 ovarian 118% | SK-OV-3 ovarian 112% | OVCAR-3 ovarian 107% | NCI/ADR-RES ovarian 111%

c1csc(-c2cc(-c3cc(-c4cccs4)[nH]n3)n[nH]2)c1
inactive: SK-MEL-2 melanoma 132% | EKVX NSCLC 64.8% | SN12C renal 97.4% | TK-10 renal 162% | ACHN renal 92.7% | A498 renal 139% | CCRF-CEM leukemia 66.1% | MOLT-4 leukemia 97.7% | RPMI-8226 leukemia 94.6% | OVCAR-8 ovarian 104% | OVCAR-5 ovarian 104% | OVCAR-4 ovarian 101% | SK-OV-3 ovarian 97% | IGROV1 ovarian 89.3% | OVCAR-3 ovarian 118% | HS 578T breast 74.6% | NCI/ADR-RES ovarian 99.5%

CC(=O)OCCO
inactive: SK-MEL-2 melanoma 143% | SN12C renal 98.5% | UO-31 renal 90.3% | TK-10 renal 114% | ACHN renal 105% | CAKI-1 renal 104% | A498 renal 109% | CCRF-CEM leukemia 111% | MOLT-4 leukemia 102% | SR leukemia 107% | OVCAR-8 ovarian 101% | OVCAR-5 ovarian 102% | OVCAR-4 ovarian 100% | SK-OV-3 ovarian 113% | IGROV1 ovarian 113% | OVCAR-3 ovarian 110% | HS 578T breast 115% | NCI/ADR-RES ovarian 110%

O=C1C=C(Nc2ccc([N+](=O)[O-])cc2)c2ccccc2C1=O
active: SK-MEL-2 melanoma -7.97% | OVCAR-3 ovarian 7.94%
inactive: SN12C renal 39.8% | UO-31 renal 30% | TK-10 renal 80.4% | ACHN renal 45.8% | CAKI-1 renal 67.9% | A498 renal 40.6% | CCRF-CEM leukemia 38.9% | MOLT-4 leukemia 28.5% | SR leukemia 23.9% | RPMI-8226 leukemia 18% | OVCAR-8 ovarian 35.1% | OVCAR-4 ovarian 45.3% | SK-OV-3 ovarian 62.3% | IGROV1 ovarian 60.8% | HS 578T breast 47.5% | NCI/ADR-RES ovarian 32.5%

CC(C)(C)n1nc(C2CC2)c(Br)c1NC(=O)c1ccccc1F
inactive: SK-MEL-2 melanoma 103% | SN12C renal 102% | UO-31 renal 91.5% | TK-10 renal 103% | ACHN renal 101% | CAKI-1 renal 80.8% | A498 renal 101% | MOLT-4 leukemia 93.3% | RPMI-8226 leukemia 96.7% | OVCAR-8 ovarian 101% | OVCAR-5 ovarian 104% | OVCAR-4 ovarian 87.1% | SK-OV-3 ovarian 94.5% | IGROV1 ovarian 99.3% | OVCAR-3 ovarian 117% | HS 578T breast 94.9% | NCI/ADR-RES ovarian 103%

CCCCCCCCO
inactive: SK-MEL-2 melanoma 117% | SN12C renal 97.5% | UO-31 renal 111% | TK-10 renal 110% | ACHN renal 105% | CAKI-1 renal 103% | A498 renal 108% | CCRF-CEM leukemia 108% | MOLT-4 leukemia 97.4% | SR leukemia 102% | OVCAR-8 ovarian 100% | OVCAR-5 ovarian 101% | OVCAR-4 ovarian 80.1% | SK-OV-3 ovarian 111% | IGROV1 ovarian 114% | OVCAR-3 ovarian 107% | HS 578T breast 111% | NCI/ADR-RES ovarian 102%

C=CC(O)CCC (stereo not drawn)
inactive: SK-MEL-2 melanoma 122% | SN12C renal 99.5% | UO-31 renal 89.9% | TK-10 renal 102% | ACHN renal 98.5% | CAKI-1 renal 92.1% | A498 renal 108% | CCRF-CEM leukemia 98.4% | MOLT-4 leukemia 110% | SR leukemia 92.4% | RPMI-8226 leukemia 103% | OVCAR-5 ovarian 103% | OVCAR-4 ovarian 95.6% | SK-OV-3 ovarian 108% | IGROV1 ovarian 121% | OVCAR-3 ovarian 113% | HS 578T breast 110% | NCI/ADR-RES ovarian 103%

COC(=O)c1ccc(NC(=O)CCl)cc1
inactive: SK-MEL-2 melanoma 66% | SN12C renal 76.6% | UO-31 renal 107% | TK-10 renal 88% | ACHN renal 85.7% | CAKI-1 renal 83.9% | A498 renal 97.4% | MOLT-4 leukemia 72.7% | SR leukemia 38.7% | RPMI-8226 leukemia 70.4% | OVCAR-8 ovarian 85.5% | OVCAR-5 ovarian 96.4% | OVCAR-4 ovarian 95.4% | SK-OV-3 ovarian 96.7% | IGROV1 ovarian 50.6% | OVCAR-3 ovarian 82.4% | HS 578T breast 74.9% | NCI/ADR-RES ovarian 97.1%

Cc1ncc(C#N)c(N)n1
inactive: SK-MEL-2 melanoma 106% | SN12C renal 103% | UO-31 renal 85.7% | TK-10 renal 109% | ACHN renal 121% | A498 renal 87.1% | CCRF-CEM leukemia 126% | MOLT-4 leukemia 102% | SR leukemia 92.4% | RPMI-8226 leukemia 103% | OVCAR-8 ovarian 102% | OVCAR-5 ovarian 99.5% | OVCAR-4 ovarian 92.5% | SK-OV-3 ovarian 117% | IGROV1 ovarian 106% | OVCAR-3 ovarian 110% | HS 578T breast 92.3% | NCI/ADR-RES ovarian 100%

CC(=O)C1CCCCC1
inactive: SK-MEL-2 melanoma 106% | SN12C renal 97.5% | UO-31 renal 92.8% | TK-10 renal 99.5% | ACHN renal 97.3% | CAKI-1 renal 90.8% | A498 renal 99.1% | RPMI-8226 leukemia 96.4% | OVCAR-8 ovarian 95% | OVCAR-5 ovarian 107% | SK-OV-3 ovarian 103% | IGROV1 ovarian 106% | OVCAR-3 ovarian 110% | HS 578T breast 104% | NCI/ADR-RES ovarian 107%

CC1CCCCN1C(=S)Nc1ccc(S(=O)(=O)N2CCCCC2)cc1 (stereo not drawn)
inactive: SK-MEL-2 melanoma 107% | SN12C renal 109% | UO-31 renal 89.4% | TK-10 renal 107% | ACHN renal 99.8% | CAKI-1 renal 75.8% | A498 renal 70.9% | CCRF-CEM leukemia 75.9% | MOLT-4 leukemia 104% | SR leukemia 81.1% | RPMI-8226 leukemia 74.7% | OVCAR-8 ovarian 106% | OVCAR-4 ovarian 90.4% | IGROV1 ovarian 138% | OVCAR-3 ovarian 97.7% | HS 578T breast 88.9% | NCI/ADR-RES ovarian 107%

COc1cc(C2c3cc4c(cc3C3OC(=O)C2C3CO)OCO4)cc(OC)c1OC (stereo not drawn)
active: SK-MEL-2 melanoma 7.33% | A498 renal -7.83% | CCRF-CEM leukemia -7.15% | SR leukemia 4.01% | OVCAR-8 ovarian 3.3% | SK-OV-3 ovarian -7.31% | OVCAR-3 ovarian -21.9% | NCI/ADR-RES ovarian -2.7%
inactive: SN12C renal 23.8% | UO-31 renal 38.2% | TK-10 renal 49.6% | ACHN renal 24.9% | CAKI-1 renal 37.4% | RPMI-8226 leukemia 18.3% | OVCAR-5 ovarian 27.1% | OVCAR-4 ovarian 28.3% | IGROV1 ovarian 13.7%

CC(C)=CC(=O)OC(=O)C=C(C)C
inactive: SK-MEL-2 melanoma 108% | SN12C renal 100% | UO-31 renal 94.5% | TK-10 renal 102% | ACHN renal 105% | CAKI-1 renal 108% | A498 renal 124% | MOLT-4 leukemia 101% | SR leukemia 94.7% | RPMI-8226 leukemia 109% | OVCAR-8 ovarian 99.7% | OVCAR-5 ovarian 104% | OVCAR-4 ovarian 119% | SK-OV-3 ovarian 96.8% | IGROV1 ovarian 106% | OVCAR-3 ovarian 101% | NCI/ADR-RES ovarian 117%

O=C1OC(=O)C2C1C1(Cl)C(Cl)=C(Cl)C2(Cl)C2C(=O)OC(=O)C21 (stereo not drawn)
inactive: SK-MEL-2 melanoma 88.7% | SN12C renal 105% | UO-31 renal 84.4% | TK-10 renal 93% | ACHN renal 105% | CAKI-1 renal 106% | A498 renal 107% | MOLT-4 leukemia 105% | RPMI-8226 leukemia 96.4% | OVCAR-5 ovarian 106% | OVCAR-4 ovarian 101% | SK-OV-3 ovarian 102% | IGROV1 ovarian 109% | OVCAR-3 ovarian 112% | NCI/ADR-RES ovarian 108%

C/C(=N\NC(=O)c1ccccc1N)c1ccccc1O
inactive: SK-MEL-2 melanoma 71.2% | SN12C renal 41.1% | UO-31 renal 29.3% | TK-10 renal 27.6% | ACHN renal 32.3% | A498 renal 89% | MOLT-4 leukemia 19.3% | SR leukemia 35.3% | RPMI-8226 leukemia 52.1% | OVCAR-8 ovarian 18.2% | OVCAR-5 ovarian 52.2% | SK-OV-3 ovarian 58.3% | IGROV1 ovarian 36.3% | OVCAR-3 ovarian 12.4% | HS 578T breast 97.8% | NCI/ADR-RES ovarian 26.7%
active: CAKI-1 renal 3.89% | OVCAR-4 ovarian 6.68%
